Bioassay records deposited in PubChem BioAssay by Broad Institute.
Most compounds without a hit are left out; they make up all but 3.4% or so of the library.
EWS-Fli block: blocks EWS/Fli oncoprotein-driven transcription; A673 NR0B1-luciferase reporter, viability-normalised; inhibition, % at 12.6 µM; 350,000 compounds, 0.67% hits; AID 651661;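 active = mean inhibition of at least 50% after viability correction, with every replicate also passing that limit; inconclusive = mean reaches 50% but only one of two replicates passes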;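 note: firefly luciferase signal divided by Alamar Blue viability fluorescence both relative to DMSO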
PAX8 inh HTS: lowers PAX8-driven luciferase in RMG-I cells. RMG-I TPO-luciferase reporter, SteadyGlo, 24 h. inhibition, % at 12.6 µM. 360,000 compounds, 1.2% hits;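 active = mean replicate inhibition at least 60% with every replicate also reaching 60%; inconclusive = only one of the two criteria is met; inactive = mean below 60% and not all replicates reaching 60%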;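 note: luciferase light reporting Pax8 driven TPO promoter activity; plate controls were median of neutral control wells for no effect and mitoxantrone controls for full effect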
LGR2 antag: Drosophila LGR2 receptor signaling inhibition; inhibition, % at 9.99 µM; 380,000 compounds, 0.35% hits; HEK293 LGR2, CRE-luciferase, bursicon-stimulated, 4 h;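 active = drop in luminescence signal, shown as inhibition above about 50% in the replicate tests, limit read from the data, passing the limit was not always enough; inconclusive = probably only some replicates passing the limit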;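 note: agonist challenge used bursicon conditioned medium at about half maximal strength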
SIRT5 block: inhibitors of human sirtuin-5 desuccinylase | Q9NXA8 | 330,000 compounds, 1.1% hits | inhibition, % at 15 µM | Purified SirT5, succinyl-peptide AMC, trypsin-coupled fluorescence | AID 652115; in the data active = inhibition above about 15%; inconclusive = no clear call, values can overlap the other calls
Target sequence (Q9NXA8 whole entry, looked up): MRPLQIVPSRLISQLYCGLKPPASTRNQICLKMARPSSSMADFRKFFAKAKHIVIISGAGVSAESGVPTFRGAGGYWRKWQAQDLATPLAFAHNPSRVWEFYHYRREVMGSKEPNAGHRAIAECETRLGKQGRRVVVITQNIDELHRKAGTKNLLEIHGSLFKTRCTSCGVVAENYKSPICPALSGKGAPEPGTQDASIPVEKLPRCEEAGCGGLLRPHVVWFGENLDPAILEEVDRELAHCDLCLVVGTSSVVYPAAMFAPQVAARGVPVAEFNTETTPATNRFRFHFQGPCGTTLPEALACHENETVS
PGC1a acetyl inh: modulators of PGC1a acetylation | 350,000 compounds, 0.17% hits | inhibition, % at 15.6 µM | U2OS PGC1a acetylation, AlphaScreen anti-acetyl-lysine; with virally co-expressed GCN5 acetyltransferase;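 active = every replicate shows inhibition of at least 40%; inconclusive = mean inhibition at least 40% but some replicate below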;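 note: 0% = neutral control wells and 100% = positive control wells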
rRNA inh HTS: inhibitors of bacterial rRNA selective over humanized ribosomes; AID 720706; 350,000 compounds, 1.6% hits; E. coli WT GFP vs humanized-ribosome RFP mutants, fluorescence, 24 h; active compounds read low; DMSO median 0, no signal -100; GFP signal change (wild-type ribosome), % (no concentration beside the values);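 active = significant combined selectivity score with lowered wild-type GFP, culture density cut under 30%, mutant RFP and density less affected; inactive = any of these conditions unmet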
Active calls of the source: *; u = inconclusive; x = no result shown; ! = not active in a repeat.

SMILES	EWS-Fli block	PAX8 inh HTS	LGR2 antag	SIRT5 block	PGC1a acetyl inh	rRNA inh HTS
CC(C)NC(=O)N(C)C[C@@H]1Oc2ccc(N(C)C)cc2C(=O)N(C)C[C@@H]1C	x	x	x	x	x	-2
C=CCN1C(=O)[C@]2(O[C@H](CCO)[C@@H]([Si](C)(C)c3ccc(OC)cc3)[C@@H]2C)c2ccccc21	1	94*	x	1	-40	x
Cc1ccc(S(=O)(=O)Nc2ccc3c(c2)C(=O)N([C@@H](C)CO)C[C@H](C)[C@H](CN(C)Cc2ccc(C(F)(F)F)cc2)OCCCC[C@@H](C)O3)cc1	9	102*	14	18*	-4	2
O=C(C1=C[C@@H](c2ccc3c(c2)Cc2ccccc2-3)C[C@@H](OCCCCO)O1)N1CCCCC1	-29	-4	x	-2	-20	x
CCO[C@H]1OC(C(=O)N2CCN(Cc3ccc4c(c3)OCO4)CC2)=C[C@@H](c2ccc3c(c2)OCO3)[C@@H]1CCCO	5	-9	-9	0	-4	-22*
COc1ccc(N2C(c3ccsc3)=Cc3cc4c(cc3C2c2c[nH]c3ccccc23)OCO4)cc1 (stereo not given)	11	73*	-6	2	x	-50
COc1ccc2nc(C)cc(Sc3nc4ccccc4s3)c2c1	-35	69*	4	-10	33	-14
COc1cccc(Nc2nc(N)c([N+](=O)[O-])c(N3CCOCC3)n2)c1	-3	-6	-12	4	-9	-29*
CCOc1ccc2nc(NCCNC(=O)Nc3ccccc3)c(C#N)cc2c1	x	8	x	x	64*	x
COc1ccc(S(=O)(=O)Nc2cccc3c2O[C@@H](CN(C)C(=O)Nc2cccc4ccccc24)[C@H](C)CN([C@H](C)CO)C3=O)cc1	-1	x	7	x	-9	2
COc1cccc(NC(=O)CN(C)CC(=O)Nc2ccc(Br)cc2)c1	7	18	4	-3	x	-34*
C[C@H](CO)N1C[C@H](C)[C@@H](CN(C)S(=O)(=O)c2ccc(-c3ccccc3)cc2)OCc2cn(nn2)CCCC1=O	10	76*!	-16	2	-8	-4
Cc1ccc(S(=O)(=O)N(C)C[C@@H]2Oc3cc(C4=CCCC4)ccc3S(=O)(=O)N([C@@H](C)CO)C[C@H]2C)cc1	10	71*	0	5	-2	0
Cc1ccc(/C=N/Nc2nnc(Cl)c3ccccc23)cc1	-11	-120	-30	2	-6	-11
CCNC(=O)/C(C#N)=C/c1c(N(Cc2ccccc2)Cc2ccccc2)nc2ccccn2c1=O	4	14	10	0	x	-18*
COCC(=O)N1[C@@H](C#N)[C@H](c2ccccc2-c2cccc(F)c2)[C@@H]1CO	-2	-1	14	3	4	0
COC(=O)c1c(C)[nH]c(C(=O)/C=C/c2ccc(C)cc2)c1C	91*	10	-44	-4	14	3
COCC(=O)N1CCC2(CC1)CN(C(=O)CN1CCOCC1)[C@@H](CO)c1c2c2ccc(OC)cc2n1C	4	x	29	-1	-10	1
COC(=O)c1cc(C(=O)c2c(C)cc3ccccn23)cc([N+](=O)[O-])c1	3	9	-2	2	6	-22*
O=C(c1ccc(N2CCCCC2)c([N+](=O)[O-])c1)N1CCN(S(=O)(=O)c2ccccc2)CC1	12	-10	7	-2	x	-16
COc1cc(OC)c2c(-c3cccc(-c4ccc(C(F)(F)F)cc4)c3)cc(=O)oc2c1	u	-18	17	-2	-3	15
C[C@@H]1CN([C@@H](C)CO)C(=O)Cc2cc(NS(=O)(=O)c3ccc(F)cc3)ccc2O[C@H]1CN(C)C(=O)Nc1ccc2c(c1)OCO2	-3	-17	18	x	-16	1
O=C(N/N=C/c1ccccc1O)C(=O)N1CCCCCC1	x	4	14	-3	x	-25*
COc1ccc2c3c(n(C)c2c1)[C@H](CO)N(C(=O)CN(C)C)CC31CN(Cc2cccnc2)C1	-6	x	3	x	-5	2
CCC(=O)N1CC2(CCN(C(=O)NC(C)C)CC2)c2c(n(C)c3cc(OC)ccc23)[C@H]1CO	-8	x	-1	-3	-5	-1
SMILES	EWS-Fli block	PAX8 inh HTS	LGR2 antag	SIRT5 block	PGC1a acetyl inh	rRNA inh HTS
O=C(C[C@H]1CC[C@@H](NC(=O)C2CCC2)[C@H](CO)O1)NC1CCC1	3	-19	9	-4	-4	3
C[C@H](CO)N1C[C@H](C)[C@H](CN(C)C(=O)NC2CCCCC2)OCCCC[C@H](C)Oc2ccc(NS(=O)(=O)c3ccccc3)cc2C1=O	4	15	-5	7	1	-6
C[C@H](CO)N1C[C@H](C)[C@H](CN(C)S(=O)(=O)c2ccc(F)cc2)OCc2ccccc2-c2c(n(C)c3ccccc23)C1=O	-1	x	26	x	6	-1
CS(=O)(=O)c1ncc(Cl)c(C(=O)Nc2ccc3ccccc3c2)n1	84*	89*	x	0	x	-22
COc1ccccc1CN1[C@@H](CO)[C@@H](c2ccccc2)C12CN(C(=O)c1ccccn1)C2	6	x	11	-5	-9	-9
C[C@@H]1CCCCO[C@@H](CN(C)C(=O)CCCN(C)C)[C@@H](C)CN([C@@H](C)CO)C(=O)c2cc(NS(=O)(=O)c3cccs3)ccc2O1	x	x	22	x	x	8
CCC(=O)Nc1ccc2c(c1)C(=O)N(C)C[C@H](OC)[C@H](C)CN(CC1CCCCC1)[C@H](C)CO2	-12	x	-4	7	-1	0
CCCNC(=O)N1CC2(CN(C(=O)c3cccnc3)C2)c2c([nH]c3cc(OC)ccc23)[C@@H]1CO	11	x	-7	x	5	0
C[C@H]1CN([C@@H](C)CO)C(=O)Cc2cc(NC(=O)CCCCCC(=O)Nc3ccccc3N)ccc2O[C@H]1CN(C)CC1CCCCC1	60*	21	-21	x	-21	-2
COc1ccc(CN2C[C@H](C)[C@@H](OC)CN(C)C(=O)c3ccc(NC(=O)C4CC4)cc3OC[C@@H]2C)cc1	x	7	3	5	0	1
CCN(CC(=O)Nc1ccccc1C(F)(F)F)C(=O)c1ccc2c(=O)n3c(nc2c1)CCC3	-5	-39	-5	22*	1	5
O=C(C[C@H]1CC[C@H]2[C@@H](COC[C@@H](O)CN2S(=O)(=O)c2ccccc2)O1)Nc1ccc(-c2ccccc2)cc1	-11	11	-6	18*	-4	0
CCC1CCCCN1S(=O)(=O)c1ccc(NC(=O)c2nc(S(C)(=O)=O)ncc2Cl)cc1 (stereo not given)	69*	104*	3	-2	x	-29*
CNC[C@@H]1Oc2c(NC(C)=O)cccc2C(=O)N(C)C[C@H]1C	x	x	x	x	x	2
Cc1ccn2c(NC3CCCCC3)c(-c3cccc(-c4cccc(Cl)c4)c3)nc2c1	27	17	-2	16*	-13	62
CCOc1ccc2oc(C(=O)N(C)CCc3ccc(OC)c(OC)c3)c(C)c2c1	0	-4	9	4	-10	-14
C[C@@H]1CN([C@@H](C)CO)C(=O)c2cc(/C=C/c3ccccc3)cnc2O[C@H]1CN(C)C(=O)C1CC1	-7	x	6	x	1	-2
Cc1ccc(N2CN(Cc3ccco3)CNC2=S)c(C)c1	13	61*	10	1	x	-14
CCN(CC)c1ccc(/C=C/c2cccc[n+]2C)c(OC)c1	11	95*	26	2	x	6
